# Laboratory results as given in PubChem BioAssay (NCI).
# This is part of a sample that, as a whole, favours compounds with a hit. Of some 79,000 tested, about 15% had one in any assay. Unmarked numbers belong to inactive results. Active and inactive are the calls of the source. No stated cut-off is given here; in the data, active means growth inhibition above about 70%; inactive means the rest.
# Assays:
# [1] = NCI Yeast Anticancer Drug Screen. Data for the rad52 strain (AID 147);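 further: 0% = growth of vehicle-treated control cultures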; settings: S. cerevisiae rad52 mutant growth inhibition, active compounds read high
# Method in brief: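 Here a repair-compromised yeast strain receives each compound; its growth is then quantified and normalised to vehicle-only controls.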
# [2] = NCI Yeast Anticancer Drug Screen. Data for the wt1 strain (AID 149);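 further: 0% = growth of vehicle-treated wt1 cultures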; settings: S. cerevisiae wt1 strain (SPY 50644) growth inhibition, active compounds read high
# Method in brief: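 Vehicle-normalised growth inhibition; strain wt1; compound exposure.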
# [3] = NCI Yeast Anticancer Drug Screen. Data for the rad50EPP+ strain (AID 151);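 further: 0% = growth of vehicle-treated control cultures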; settings: S. cerevisiae rad50 mutant strain, active compounds read high
# Method in brief: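 Read-out is yeast growth inhibition relative to vehicle; cells used were the rad50EPP+ strain.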
# [4] = NCI Yeast Anticancer Drug Screen. Data for the mgt1 strain (AID 153); settings: S. cerevisiae mgt1 mutant growth inhibition, active compounds read high
# Method in brief: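 Measured: inhibition of mgt1 yeast growth by compound, normalized to vehicle-treated cultures.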
# [5] = NCI Yeast Anticancer Drug Screen. Data for the rad50 strain (AID 155);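 further: 0% = growth of vehicle-only cultures of the same strain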; settings: S. cerevisiae rad50 strain growth inhibition, active compounds read high
# Method in brief: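 A DNA repair-deficient yeast mutant serves as the test organism; compound-induced growth inhibition is calculated against vehicle-treated cells.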
# [6] = NCI Yeast Anticancer Drug Screen. Data for the mec2-1 strain (AID 157); settings: S. cerevisiae mec2-1 strain, active compounds read high
# Method in brief: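 Using mec2-1 yeast: add compound, measure growth, express inhibition versus vehicle-treated cultures.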
# [7] = NCI Yeast Anticancer Drug Screen. Data for the rad14 strain (AID 159);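 further: 0% = growth of vehicle-treated control cultures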; settings: S. cerevisiae rad14 strain growth inhibition, active compounds read high
# Method in brief: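 Vehicle-treated cultures served as the baseline for growth inhibition of a DNA repair-mutant yeast strain exposed to each compound.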
# [8] = NCI Yeast Anticancer Drug Screen. Data for the sgs1 mgt1 strain (AID 161);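 further: 0% = growth of cultures given vehicle only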; settings: S. cerevisiae sgs1 mgt1 strain, active compounds read high
# Method in brief: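 Growth of a repair-deficient yeast mutant was monitored after compound treatment and expressed as inhibition relative to vehicle-treated cultures.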
# [9] = NCI Yeast Anticancer Drug Screen. Data for the CLN2oe strain (AID 163);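 further: 0% = growth of vehicle-only control cultures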; settings: S. cerevisiae CLN2oe strain, active compounds read high
# Method in brief: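 Whole-cell yeast growth assay. A strain engineered for altered cell-cycle control received compound, and inhibition relative to vehicle-treated cultures was recorded.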
# [10] = NCI Yeast Anticancer Drug Screen. Data for the cln2 rad14 strain (AID 165);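 further: 0% = growth equal to vehicle treated cultures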; settings: S. cerevisiae cln2 rad14 strain, active compounds read high
# Method in brief: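 Yeast strain cln2 rad14, bearing defects in cell cycle control and DNA repair, serves as the test system; values reflect growth inhibition compared with vehicle.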
# [11] = NCI Yeast Anticancer Drug Screen. Data for the bub3 strain (AID 167); settings: S. cerevisiae bub3 mutant strain, active compounds read high
# Method in brief: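 Inhibition values come from growth of compound-treated mutant yeast normalised to vehicle-treated controls.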
# [12] = NCI Yeast Anticancer Drug Screen. Data for the wt2 strain (AID 169);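 further: 0% = growth of vehicle-treated yeast cultures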; settings: S. cerevisiae wt2 strain growth inhibition, active compounds read high
# Method in brief: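 Treated yeast vs. vehicle-treated yeast: growth inhibition determined.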
# [13] = NCI Yeast Anticancer Drug Screen. Data for the mlh1 strain (AID 171);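 further: 0% = growth of vehicle-treated control cultures of the same strain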; settings: S. cerevisiae mlh1 strain growth inhibition, active compounds read high
# Method in brief: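 A yeast strain with a defined genetic lesion serves as the test organism. Cultures receive compound or vehicle, and growth is measured.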
# [14] = NCI Yeast Anticancer Drug Screen. Data for the sgs1 strain (AID 173);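 further: 0% = growth of vehicle-only control cultures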; settings: S. cerevisiae sgs1 mutant, active compounds read high
# Method in brief: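 A genetically defined yeast mutant is incubated with the test compound, and its growth is compared to that of the same strain given vehicle.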
# [15] = NCI Yeast Anticancer Drug Screen. Data for the mlh1 rad18 strain (AID 175); settings: S. cerevisiae mlh1 rad18 strain growth inhibition, active compounds read high
# Method in brief: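 Steps: expose repair-defective yeast to compound; measure growth; express inhibition against vehicle-treated controls.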
# [16] = NCI Yeast Anticancer Drug Screen. Data for the rad18 strain (AID 177); settings: S. cerevisiae rad18 mutant growth inhibition, active compounds read high
# Method in brief: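 Measured value is growth inhibition of a yeast strain bearing a DNA repair alteration, referenced to vehicle-treated cells.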
# [17] = at 5.0 µM (retest, dose inferred, filed as 0.5)
# [18] = at 50.0 µM (retest, dose inferred, filed as 5.0)
smiles,measurement,setting,value
O=C(O)C1CC(c2ccccc2)=NN1c1ccccc1 (stereo not drawn),growth inhibition,[1]; at 1.2 µM,-28%
same,growth inhibition,[1]; at 3.7 µM,-9%
same,growth inhibition,[1]; at 11.0 µM,4%
same,growth inhibition,[1]; at 33.0 µM,58%
same,growth inhibition,[1]; at 100.0 µM,95% (active)
same,growth inhibition,[2]; at 1.2 µM,-60%
same,growth inhibition,[2]; at 3.7 µM,-56%
same,growth inhibition,[2]; at 11.0 µM,-50%
same,growth inhibition,[2]; at 33.0 µM,-11%
same,growth inhibition,[2]; at 100.0 µM,93% (active)
same,growth inhibition,[3]; at 1.2 µM,-17%
same,growth inhibition,[3]; at 3.7 µM,-17%
same,growth inhibition,[3]; at 11.0 µM,-9%
same,growth inhibition,[3]; at 33.0 µM,-3%
same,growth inhibition,[3]; at 100.0 µM,51%
same,growth inhibition,[4]; at 1.2 µM,-48%
same,growth inhibition,[4]; at 3.7 µM,-56%
same,growth inhibition,[4]; at 11.0 µM,-41%
same,growth inhibition,[4]; at 33.0 µM,-1%
same,growth inhibition,[4]; at 100.0 µM,95% (active)
same,growth inhibition,[5]; at 1.2 µM,-10%
same,growth inhibition,[5]; at 3.7 µM,-11%
same,growth inhibition,[5]; [17],27%
same,growth inhibition,[5]; at 11.0 µM,-1%
same,growth inhibition,[5]; at 33.0 µM,33%
same,growth inhibition,[5]; [18],84% (active)
same,growth inhibition,[5]; at 50.0 µM,19.4%
same,growth inhibition,[5]; at 100.0 µM,95% (active)
same,growth inhibition,[6]; at 1.2 µM,-45%
same,growth inhibition,[6]; at 3.7 µM,-53%
same,growth inhibition,[6]; [17],27%
same,growth inhibition,[6]; at 11.0 µM,-42%
same,growth inhibition,[6]; at 33.0 µM,-43%
same,growth inhibition,[6]; [18],84% (active)
same,growth inhibition,[6]; at 50.0 µM,59.8%
same,growth inhibition,[6]; at 100.0 µM,92% (active)
same,growth inhibition,[7]; at 1.2 µM,-19%
same,growth inhibition,[7]; at 3.7 µM,-15%
same,growth inhibition,[7]; at 11.0 µM,-18%
same,growth inhibition,[7]; at 33.0 µM,28%
same,growth inhibition,[7]; at 100.0 µM,97% (active)
same,growth inhibition,[8]; [17],-12%
same,growth inhibition,[8]; [18],25%
same,growth inhibition,[8]; at 50.0 µM,58.6%
same,growth inhibition,[9]; at 1.2 µM,-5%
same,growth inhibition,[9]; at 3.7 µM,17%
same,growth inhibition,[9]; at 11.0 µM,22%
same,growth inhibition,[9]; at 33.0 µM,29%
same,growth inhibition,[9]; at 100.0 µM,97% (active)
same,growth inhibition,[10]; [17],-15%
same,growth inhibition,[10]; [18],-61%
same,growth inhibition,[10]; at 50.0 µM,62.8%
same,growth inhibition,[11]; at 1.2 µM,-28%
same,growth inhibition,[11]; at 3.7 µM,-22%
same,growth inhibition,[11]; [17],-7%
same,growth inhibition,[11]; at 11.0 µM,-20%
same,growth inhibition,[11]; at 33.0 µM,-10%
same,growth inhibition,[11]; [18],78% (active)
same,growth inhibition,[11]; at 50.0 µM,46%
same,growth inhibition,[11]; at 100.0 µM,94% (active)
same,growth inhibition,[12]; at 1.2 µM,-38%
same,growth inhibition,[12]; at 3.7 µM,-46%
same,growth inhibition,[12]; at 11.0 µM,-36%
same,growth inhibition,[12]; at 33.0 µM,0%
same,growth inhibition,[12]; at 100.0 µM,98% (active)
same,growth inhibition,[13]; at 1.2 µM,-31%
same,growth inhibition,[13]; at 3.7 µM,-14%
same,growth inhibition,[13]; at 11.0 µM,-9%
same,growth inhibition,[13]; at 33.0 µM,8%
same,growth inhibition,[13]; at 100.0 µM,96% (active)
same,growth inhibition,[14]; at 1.2 µM,-29%
same,growth inhibition,[14]; at 3.7 µM,-34%
same,growth inhibition,[14]; at 11.0 µM,-16%
same,growth inhibition,[14]; at 33.0 µM,20%
same,growth inhibition,[14]; at 100.0 µM,96% (active)
same,growth inhibition,[15]; [17],52%
same,growth inhibition,[15]; [18],96% (active)
same,growth inhibition,[15]; at 50.0 µM,85.2% (active)
same,growth inhibition,[16]; at 1.2 µM,-38%
same,growth inhibition,[16]; at 3.7 µM,-37%
same,growth inhibition,[16]; at 11.0 µM,-12%
same,growth inhibition,[16]; at 33.0 µM,26%
same,growth inhibition,[16]; at 100.0 µM,96% (active)
CC1SC2(C(=O)Nc3ccc(Cl)cc32)N(c2ccc(Cl)cc2)C1=O (stereo not drawn),growth inhibition,[1]; at 1.2 µM,-2%
same,growth inhibition,[1]; at 3.7 µM,0%
same,growth inhibition,[1]; at 11.0 µM,17%
same,growth inhibition,[1]; at 33.0 µM,98% (active)
same,growth inhibition,[1]; at 100.0 µM,89% (active)
same,growth inhibition,[2]; at 1.2 µM,-3%
same,growth inhibition,[2]; at 3.7 µM,-4%
same,growth inhibition,[2]; at 11.0 µM,-3%
same,growth inhibition,[2]; at 33.0 µM,68%
same,growth inhibition,[2]; at 100.0 µM,61%
same,growth inhibition,[3]; at 1.2 µM,-2%
same,growth inhibition,[3]; at 3.7 µM,-3%
same,growth inhibition,[3]; at 11.0 µM,-1%
same,growth inhibition,[3]; at 33.0 µM,-2%
same,growth inhibition,[3]; at 100.0 µM,1%
same,growth inhibition,[4]; at 1.2 µM,-5%
same,growth inhibition,[4]; at 3.7 µM,-4%
same,growth inhibition,[4]; at 11.0 µM,3%
same,growth inhibition,[4]; at 33.0 µM,98% (active)
same,growth inhibition,[4]; at 100.0 µM,95% (active)
same,growth inhibition,[5]; at 1.2 µM,-14%
same,growth inhibition,[5]; at 3.7 µM,0%
same,growth inhibition,[5]; [17],20%
same,growth inhibition,[5]; at 11.0 µM,10%
same,growth inhibition,[5]; at 33.0 µM,96% (active)
same,growth inhibition,[5]; [18],-1%
same,growth inhibition,[5]; at 50.0 µM,99.6% (active)
same,growth inhibition,[5]; at 100.0 µM,96% (active)
same,growth inhibition,[6]; at 1.2 µM,-3%
same,growth inhibition,[6]; at 3.7 µM,3%
same,growth inhibition,[6]; [17],11%
same,growth inhibition,[6]; at 11.0 µM,18%
same,growth inhibition,[6]; at 33.0 µM,99% (active)
same,growth inhibition,[6]; [18],5%
same,growth inhibition,[6]; at 50.0 µM,99.8% (active)
same,growth inhibition,[6]; at 100.0 µM,98% (active)
same,growth inhibition,[7]; at 1.2 µM,-3%
same,growth inhibition,[7]; at 3.7 µM,-2%
same,growth inhibition,[7]; at 11.0 µM,10%
same,growth inhibition,[7]; at 33.0 µM,99% (active)
same,growth inhibition,[7]; at 100.0 µM,99% (active)
same,growth inhibition,[8]; [17],15%
same,growth inhibition,[8]; [18],4%
same,growth inhibition,[8]; at 50.0 µM,99.8% (active)
same,growth inhibition,[9]; at 1.2 µM,-7%
same,growth inhibition,[9]; at 3.7 µM,-7%
same,growth inhibition,[9]; at 11.0 µM,12%
same,growth inhibition,[9]; at 33.0 µM,99% (active)
same,growth inhibition,[9]; at 100.0 µM,81% (active)
same,growth inhibition,[10]; [17],-1%
same,growth inhibition,[10]; [18],-11%
same,growth inhibition,[10]; at 50.0 µM,99.5% (active)
same,growth inhibition,[11]; at 1.2 µM,3%
same,growth inhibition,[11]; at 3.7 µM,12%
same,growth inhibition,[11]; [17],28%
same,growth inhibition,[11]; at 11.0 µM,31%
same,growth inhibition,[11]; at 33.0 µM,95% (active)
same,growth inhibition,[11]; [18],9%
same,growth inhibition,[11]; at 50.0 µM,99.5% (active)
same,growth inhibition,[11]; at 100.0 µM,97% (active)
